# The supplement of paper PMC6555819
# Tests used:
# Assay in all cases: PBM binding z-score (relative to random genomic background probes); higher = stronger binding; sequences stand for … in GC…GCGATTGACAGCGTAGAATGAAGG
# [1] = tested on: PPARg:RXRa DBDmut IVT, anti-RXR (DBD mutation: RXRa K156A/R161A, NR concentration 270 nM, RXRa partner concentration 90 nM)
# How it was run: (§1)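 Antibodies against each partner of ligand-free nuclear receptor dimers (one per run) detected binding on custom Agilent 4×180K protein-binding microarrays after 1 h incubation. The double-stranded probes had 34-nt variable regions carrying direct-repeat seeds, single-nucleotide variants, half-site ablations and random human genomic background sequences. Binding z-scores, from regression-normalized fluorescence, use the random background probes as reference.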
# [2] = tested on: PPARg:RXRa IVT, anti-PPARg (NR concentration 270 nM, RXRa partner concentration 90 nM)
# How it was run: as §1
# [3] = tested on: PPARg DBDmut:RXRa IVT, anti-PPARg (DBD mutation: PPARg1 K132A/R137A, NR concentration 270 nM, RXRa partner concentration 90 nM)
# How it was run: as §1
# [4] = tested on: PPARg DBDmut IVT, anti-PPARg (DBD mutation: PPARg1 K132A/R137A, NR concentration 270 nM)
# How it was run: as §1
# [5] = tested on: PPARg homodimer (NR concentration 180 nM)
# How it was run: as §1
# [6] = tested on: PXR:RXRa (NR concentration 270 nM, RXRa partner concentration 90 nM)
# How it was run: as §1
# [7] = tested on: PXR homodimer (NR concentration 270 nM)
# How it was run: as §1
# [8] = tested on: RARa:RXR (NR concentration 270 nM, RXRa partner concentration 90 nM)
# How it was run: as §1
# [9] = tested on: RARa homodimer (NR concentration 270 nM)
# How it was run: as §1
# [10] = tested on: RARb:RXRa (NR concentration 270 nM, RXRa partner concentration 90 nM)
# How it was run: as §1
# [11] = tested on: RARb homodimer (NR concentration 270 nM)
# How it was run: as §1
# [12] = tested on: RARg:RXRa (NR concentration 270 nM, RXRa partner concentration 90 nM)
# How it was run: as §1
# [13] = tested on: RARg homodimer (NR concentration 270 nM)
# How it was run: as §1
# [14] = tested on: RXRa DBDmut IVT, anti-RXR (DBD mutation: RXRa K156A/R161A, NR concentration 90 nM)
# How it was run: as §1
# [15] = tested on: RXRa homodimer (NR concentration 180 nM)
# How it was run: as §1
# [16] = tested on: THRa:RXRa (NR concentration 90 nM, RXRa partner concentration 90 nM)
# How it was run: as §1
# [17] = tested on: THRa homodimer (NR concentration 90 nM)
# How it was run: as §1
# [18] = tested on: VDR homodimer (NR concentration 270 nM)
# How it was run: as §1
Sequence,PBM binding z-score [1],PBM binding z-score [2],PBM binding z-score [3],PBM binding z-score [4],PBM binding z-score [5],PBM binding z-score [6],PBM binding z-score [7],PBM binding z-score [8],PBM binding z-score [9],PBM binding z-score [10],PBM binding z-score [11],PBM binding z-score [12],PBM binding z-score [13],PBM binding z-score [14],PBM binding z-score [15],PBM binding z-score [16],PBM binding z-score [17],PBM binding z-score [18]
ATATGTAGGTTAAGGGTCATCCAGGTTGGTTCGC,7.61,8.22,4.43,2.04,4.33,5.87,2.5,6.77,2.63,3.99,4.18,5.45,4.39,1.99,6.92,3.69,1.82,3.82
TCAGCTAGGTCAACGATGGTCAGCTAATCTGCTA,4.15,4.22,-0.361,-0.524,1.38,1.42,-0.591,1.96,-0.477,4.05,3.49,3.89,4.83,1.11,2.49,2.88,0.578,-0.3
GGAACGAGAGCAAAGTTGATAGCATCTGTCGACG,0.164,0.909,-1.31,-0.755,-0.156,-0.47,-0.418,-0.331,-1.16,-0.296,-0.806,-0.113,-0.0315,-0.36,0.334,-0.711,-1.35,-0.396
CGAACTAGGTCATCCAGGACAGAGAATACATTGA,8.15,8.34,2.22,1.68,1.64,1.97,1.05,2.45,0.545,3.79,2.81,4.02,4.59,2.33,3.1,3.49,1.8,1.64
CCGACCGGGGCAAGGTTACCATAACGCACAGCCA,0.434,0.22,-0.24,-0.801,0.684,0.376,-0.0438,1.28,0.236,1.97,1.54,1.65,1.73,-0.596,1.39,1.64,0.837,0.12
TCTTGTAGATCAAAGGTTAAGATAGCCGAAGCCT,2.14,4.36,0.743,0.848,2.49,2.29,-0.253,3.37,0.787,1.98,1.61,2.19,1.11,0.675,3.56,1.38,-0.548,0.153
CCTCGGATGACAACAGGAGGTCAGAGCTGCCAGA,-0.191,-0.245,0.202,-0.797,1.63,1.72,0.385,2.22,1.58,2.02,3,2.24,1.91,-0.48,2.01,1.92,0.407,0.749
CGTCATAGTTCAAGGTAACGTAACAGAAAGCAGC,0.329,0.799,0.676,1.29,1.19,1.39,0.511,1.43,0.512,3.34,2.2,2.96,3.42,2.26,1.99,2.32,1.16,0.917
CAGCCTAGGTCAGGGCCAGTATTGGAGGAACGTT,1.37,1.29,-1.49,-1.57,0.568,0.0346,-0.593,1.02,-0.698,3.35,2.67,2.91,3.91,-0.14,1.62,2,0.259,-0.444
AGAACGAGGGCACGCTGAGTTGATAGCCGAGTAG,4.46,4.04,0.489,0.266,0.0307,1.21,-0.287,0.916,-0.217,2.42,1.22,1.94,2.15,1.99,1.39,1.89,0.0635,1.57
TAGCCTATGTCAGATCGGGCCAGTATACGCTATA,-0.342,-0.424,-0.269,-0.692,-1.19,-0.323,-0.853,0.184,-0.755,0.0129,-0.337,-0.0162,-0.00722,-0.495,-0.0681,1.45,-0.592,-0.48
AGTCAAAGTTCAGGACGATGTAACGTAAAGCACG,-0.314,1.19,0.674,0.961,2.13,2.22,1.24,1.78,0.666,4.17,2.88,3.94,4.82,2.83,2.53,1.92,0.0967,1.75
GCTATCAGGCCATTTGGGTCACTCAATGACGGGC,2.06,2.59,-0.109,-0.362,0.448,1.01,0.354,1.2,-0.0153,1.87,2.39,1.19,1.66,0.754,0.858,2.55,1.57,0.781
TCTATTAGTTGAAGGGAAACCGACGAGTCCGTTT,2.49,-0.0119,0.417,1.24,1.32,0.508,0.678,0.362,1.42,0.377,-0.0745,-0.0691,-0.0615,1.6,0.396,-0.149,0.214,1.19
TCATATAGGCAAAAGGTGAAAGTCGGTGTGGTAA,3.66,3.79,0.358,-0.517,1.39,1.27,0.0545,1.81,0.897,1.81,1.81,1.45,0.567,1.45,2.12,1.24,0.0725,0.163
ATCGAAAGGTCGACGAGGTGTGTATACACCGTTT,0.053,1.53,-0.0457,0.936,1.17,2.67,-0.171,2.91,0.322,3.74,2.54,4.07,3.97,1.18,4.14,2.22,-0.542,0.527

Sequence,PBM binding z-score [1],PBM binding z-score [2],PBM binding z-score [3],PBM binding z-score [4],PBM binding z-score [5],PBM binding z-score [6],PBM binding z-score [7],PBM binding z-score [8],PBM binding z-score [9],PBM binding z-score [10],PBM binding z-score [11],PBM binding z-score [12],PBM binding z-score [13],PBM binding z-score [14],PBM binding z-score [15],PBM binding z-score [16],PBM binding z-score [17],PBM binding z-score [18]
ACTATTAGTTGAGACGAGGGCAACCGCTAGGTTG,0.0597,0.177,0.243,0.359,0.0959,1.55,0.226,0.773,0.0804,1.15,1.35,0.408,0.507,0.704,0.516,2.66,0.222,0.863
TAGCCTAGATCAGATCGGGCCAGTATACGCTATA,-0.0973,0.607,-0.736,-0.528,-1.3,-0.794,-1.1,-0.901,-1.23,-1.19,-1.29,-0.519,-0.508,-1.09,-0.577,0.52,-1.58,-1.04
TCGAATAGGTTAGTCGGGGCATTCAGCCAACATA,2.05,0.81,-0.355,-0.412,0.278,0.59,0.0716,0.628,-0.516,1.06,0.708,0.415,0.436,0.913,0.583,1.46,0.0462,0.528
CTTTACGGGTCACTGACAGGTTATAGCATTTGGA,4.85,4.95,0.913,1.44,2.33,3.9,0.619,5.01,0.972,4.14,3.58,6.21,5.08,2.54,5.93,3.18,0.855,1.15
CCGAGTAGGTTATGGGGCATTAAGGCAACGGTGA,3.03,3.54,-0.853,-0.637,1.15,-0.0362,-0.296,0.648,0.0185,0.818,1.08,0.561,0.543,-0.314,0.65,0.981,0.598,0.0646
TCTATTAGTTAATTAGGGCAACCGAAACAGCGGA,4.63,5.38,1.64,1.52,0.99,0.546,0.152,0.998,1.68,1.04,0.756,0.526,0.551,1.16,0.875,1.05,0.627,0.625
CTTCCAAGGTCAATGCTAGGTCAGTGAAAGCATT,3.33,4.08,1,0.112,4.08,4.64,1.63,6.06,0.988,5.2,4.79,7.32,6.93,3.55,5.39,4.33,3.09,2.95
ATATGTAGGCTATCGGGTCATTCAGTTTGCGCAT,5.77,5.5,1.43,1.46,1.08,2.87,6.85,2.54,0.357,1.72,2.23,2.01,1.52,1.1,2.08,2.91,1.79,3.16
CTACCAAGGTGAACATGGTCGTTGATTACTATTC,2.77,2.62,0.872,-0.0867,0.593,0.435,-0.201,1.12,0.284,1.66,1.25,1.06,1.14,0.571,0.87,2.25,1.03,-0.0794
CAAACTAGGTCACGAATGGTCAAAGTCGAATGAC,8.28,9.26,2.84,3.79,2.55,2.47,0.0543,3.22,0.681,4.62,3.87,4.77,5.18,1.61,3.82,3.74,1.51,0.784
GCGACTGGGGCAAAGTAGGTTACCATAAGGTTGG,5.3,5.17,-0.411,-0.49,-0.0778,0.322,-0.231,0.681,-0.558,1.21,1.42,0.662,0.576,-0.138,0.504,2.09,0.208,0.042
GCATATAGGTAATACAAGGTAAAAGTCCGATTGT,3.98,2.51,0.397,1.1,0.166,0.0106,-0.11,0.364,0.741,-0.207,-0.415,0.25,0.58,0.137,0.294,3.49,0.0793,-0.0351
TCTATTAGTTGATTAGGGCAACCTAAACAGCGGA,1.94,1.73,1.37,1.62,1.03,0.712,-0.0681,1.11,1.09,1.14,0.947,0.824,0.799,0.995,0.669,0.862,0.4,0.145
CAAACTAGGTCACAGAGGTCAATGTCCGTGCGTA,8.72,9.05,4.01,2.12,4.75,6.6,10.6,7.36,2.65,5.17,5.68,6.89,7.2,3.06,6.85,4.66,2.96,6.33
GCGACTGTGGCATCAGCAGGTTACCATAACTTAA,0.287,0.27,-0.703,-1.08,-0.566,-0.281,-0.227,0.0331,-0.798,0.00959,0.205,-0.1,-0.291,-0.209,0.187,0.277,0.0891,-0.501
